# In PubChem BioAssay (NCI):
# The panel holds about 83,000 compounds, 20% with a hit somewhere; the sample as a whole holds those more often.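 Percent growth is the endpoint: 0 to 100 indicates growth inhibition (40 means 60% inhibition), 0 means no net growth, and negative values indicate cell death.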 A number with no mark means an inactive call. Calls of active or inactive are those of the source.
# Tested on: HOP-92 NSCLC
# Assay: NCI-60 one-dose screen, 48 h (100 = growth as untreated, 0 = no growth, -100 = all killed)
# Conditions: 10 µM
# Procedure: Growth inhibition of the HOP-92 human Non-Small Cell Lung tumor cell line is measured as a screen for anti-cancer activity. Cells are grown in 96 well plates and exposed to the test compound for 48 hours. Compounds are tested at a single concentration, which is 10^-5 M for most compounds. The reported endpoint is percent growth (GI% or GIPRCNT), where numbers from 0 - 100% represent growth inhibition, and numbers from -100% - 0 represent cell death. For example, a value of 40 represents 60% growth inhibition. A value of 0 means no net growth occurred over the course of the experiment. A value of -40 indicates 40% of cells at the beginning of the experiment died by the end of the experiment. A value of -100 means all cells are dead at the end of the experiment.
# NCI-60 Human Tumor Cell Lines Screen was performed using the standard one-dose NCI protocol, which is described in more detail at https://dtp.cancer.gov/discovery_development/nci-60/default.htm.
# Compounds with GIPRCNT values below 10 were considered active. Activity score was based on GIPRCNT using the following formula: […]
# Score is 0 for GIPRCNT values of 100 or above, 50 for GIPRCNT values of 0, and 100 for GIPRCNT values of -100.
row,Structure (SMILES),growth
1,C#C[C@]1(O)CC[C@H]2[C@@H]3CC=C4c5sc(Nc6cc(C)cc(C)n6)nc5CC[C@]4(C)[C@H]3CC[C@@]21C,-22.2% (active)
2,C#C[C@]1(O)CC[C@H]2[C@@H]3CC=C4c5sc(Nc6ccc(N(C)C)cc6)nc5CC[C@]4(C)[C@H]3CC[C@@]21C,9.62% (active)
3,COc1ccc(-n2c(SCC(=O)NNS(=O)(=O)c3ccccc3)nc3ccc(Cl)cc3c2=O)cc1,101%
4,COc1cc(Nc2nc(O)c(/C=C3\C=Nc4ccccc43)s2)cc(OC)c1OC,-72.3% (active)
5,Cc1ccc(-c2nc(C#N)c(S(=O)(=O)N3CCN(S(C)(=O)=O)CC3)o2)cc1,63.7%
6,O=C(c1ccc(Cl)cc1)C(c1c[nH]c2ccccc12)c1c[nH]c2ccccc12,-15.7% (active)
7,O=C(CN1CCN(c2ncnc3c2cnn3-c2ccccc2)CC1)Nc1ccc(Cl)cc1,69.8%
8,O=C(CN1CCN(c2ncnc3c2cnn3-c2ccccc2)CC1)Nc1ccc(Br)cc1,74.6%
9,Cn1cc(-c2cc3nc(-c4c[nH]c5ccccc45)cc(N)n3n2)c2cc(Cl)ccc21,-81% (active)
10,COc1ccc(Cc2nn(CC(=O)N/N=C/c3ccc(Br)cc3)c(=O)c3c(C)noc23)cc1,-15% (active)
11,Fc1ccc(/C=C/c2nc3ccccc3n3c(-c4ccc(Cl)cc4)nnc23)cc1,67.6%
12,CC1(C)CC[C@]2(C(=O)O)CC[C@]3(C)C(=CCC4[C@@]5(C)C[C@@H](O)[C@@H]6OC(c7cccc(F)c7)OC[C@@]6(C)C5CC[C@]43C)C2C1 (stereo not given in full),41.9%
13,Fc1ccc(-c2csc(Nc3cccc(Nc4nc(-c5ccc(F)cc5)cs4)c3)n2)cc1,39.2%
14,COc1cc2oc(-c3cccc(C(=O)Nc4ccc(Cl)cc4)c3)cc(=O)c2c(OCCN)c1OC,-84% (active)
15,CCOC(=O)c1ccc(NC(=O)CSC(CC(=O)c2sc(Nc3ccccn3)nc2C)c2ccccc2F)cc1 (stereo not given),-14.5% (active)
16,O=C1S/C(=C\c2ccc([N+](=O)[O-])cc2)C(=O)N1CCN1CCCCC1,146%
17,Cn1cc(-c2cc(N)n3nc(-c4cn(C)c5ccccc45)cc3n2)c2cc(F)ccc21,-78.4% (active)
18,COc1ccc(OC)c(-n2cc(C#N)c(N)c2C(=O)c2ccc(Cl)cc2Cl)c1,91.6%
19,O=[N+]([O-])c1cccc(-c2nnc3c(/C=C/c4ccccc4O)nc4ccccc4n23)c1,51.2%
20,O=C(c1ccc(F)cc1)C(c1c[nH]c2ccccc12)c1c[nH]c2ccccc12,90.5%

row,Structure (SMILES),growth
1,C#C[C@]1(O)CC[C@H]2[C@@H]3CC=C4c5sc(Nc6ccc(C(F)(F)F)cn6)nc5CC[C@]4(C)[C@H]3CC[C@@]21C,-7.64% (active)
2,COc1cc2oc(-c3cccc(C(=O)Nc4ccc(Cl)cc4)c3)cc(=O)c2c(OCCNC(=O)[C@@H](N)CO)c1OC,-2.3% (active)
3,COc1cc(C2CC(c3ccccc3)=Nc3c(N)nc(N)nc3N2)ccc1Oc1nc(NCCO)nc(N2CCOCC2)n1 (stereo not given),86.3%
4,COc1ccc2[nH]cc(-c3nc(N)nnc3-c3cn(C)c4ncc(Br)cc34)c2c1,-2.43% (active)
5,Cc1ccc(S(=O)(=O)N2CCN(S(=O)(=O)c3oc(-c4ccccc4)nc3C#N)CC2)cc1,93%
6,COc1ccc(NCc2cn(-c3ccc(C(=O)O)cc3)nc2-c2ccc(F)cc2)cc1C(F)(F)F,68.3%
7,COc1ccc(Cn2cc(C#N)c(N)c2C(C)=O)c(OC)c1,85.7%
8,O=C(c1ccccc1)c1ccc2nc(-c3ccccc3Br)[nH]c2c1,-90.6% (active)
9,CC1[C@H]2[C@H](C[C@H]3[C@@H]4CC=C5c6sc(Nc7cccc(Cl)n7)nc6CC[C@]5(C)[C@H]4CC[C@@]32C)O[C@]12CC[C@@H](C)CO2 (stereo not given in full),99.6%
10,Cn1cc(-c2nnc(N)nc2-c2c[nH]c3ccc(F)cc23)c2cc(Br)cnc21,26.4%
11,COc1ccccc1-n1cc(C#N)c(N)c1C(=O)c1ccc(Cl)cc1Cl,44.2%
12,C#CCOc1cc(N(CC)CC)ccc1C(C(=O)NC(C)(C)C)N(C(=O)C1CCc2cc(F)ccc2O1)c1ccc(F)cc1F (stereo not given),30.5%
13,CCOc1ccc(/C=N/NC(=O)Cn2nc(Cc3ccc(OC)cc3)c3onc(C)c3c2=O)cc1,-25.7% (active)
14,COC(=O)CNC(=O)COc1c(OC)c(OC)cc2oc(-c3cccc(C(=O)Nc4ccc(Cl)cc4)c3)cc(=O)c12,39.1%
15,Nc1nnc(-c2c[nH]c3ncc(Br)cc23)c(-c2c[nH]c3ccc(Br)cc23)n1,28.4%
16,COc1ccc(C2OC[C@@]3(C)C4CC[C@]5(C)C(CC=C6C7CC(C)(C)CC[C@]7(C(=O)O)CC[C@]65C)[C@@]4(C)C[C@@H](O)[C@@H]3O2)cc1 (stereo not given in full),64.8%
17,COc1cccc(O)c1/C=C1\SCc2cc3c(OC)cccc3[o+]c21,154%
18,COc1cc(-c2nc3ccc(C)cc3[nH]2)ccc1OCc1nnc(-c2ccccc2Br)o1,84.3%
19,CCOC(=O)C1=C(N)N(c2ccc(C)cc2)C2=C(C(=O)CC(C)(C)C2)C1c1ccccc1Br (stereo not given),71.6%
20,COc1ccc(Cc2nn(CC(=O)N/N=C/c3ccc([N+](=O)[O-])cc3)c(=O)c3c(C)noc23)cc1,91.6%
